# Measurements published in publication PMC4336329 (PLoS ONE, 2015).
# Out of some 310,000 compounds screened, about 14,000 (4.5%) showed an effect of 50% or more. The effect is printed as a negative number. For the sample, strong results were picked, then their nearest neighbours and some compounds at random.
# Target: human ether-à-go-go-related gene (hERG) potassium channel (human, UniProt Q12809)
# Test: primary screen, population patch clamp on CHO cells stably expressing hERG; higher = less effect of the substance
# 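Note: peak tail current of the secondary pulse compared with the same well before compound.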
# Sequence of human ether-à-go-go-related gene (hERG) potassium channel (Q12809 whole entry, looked up): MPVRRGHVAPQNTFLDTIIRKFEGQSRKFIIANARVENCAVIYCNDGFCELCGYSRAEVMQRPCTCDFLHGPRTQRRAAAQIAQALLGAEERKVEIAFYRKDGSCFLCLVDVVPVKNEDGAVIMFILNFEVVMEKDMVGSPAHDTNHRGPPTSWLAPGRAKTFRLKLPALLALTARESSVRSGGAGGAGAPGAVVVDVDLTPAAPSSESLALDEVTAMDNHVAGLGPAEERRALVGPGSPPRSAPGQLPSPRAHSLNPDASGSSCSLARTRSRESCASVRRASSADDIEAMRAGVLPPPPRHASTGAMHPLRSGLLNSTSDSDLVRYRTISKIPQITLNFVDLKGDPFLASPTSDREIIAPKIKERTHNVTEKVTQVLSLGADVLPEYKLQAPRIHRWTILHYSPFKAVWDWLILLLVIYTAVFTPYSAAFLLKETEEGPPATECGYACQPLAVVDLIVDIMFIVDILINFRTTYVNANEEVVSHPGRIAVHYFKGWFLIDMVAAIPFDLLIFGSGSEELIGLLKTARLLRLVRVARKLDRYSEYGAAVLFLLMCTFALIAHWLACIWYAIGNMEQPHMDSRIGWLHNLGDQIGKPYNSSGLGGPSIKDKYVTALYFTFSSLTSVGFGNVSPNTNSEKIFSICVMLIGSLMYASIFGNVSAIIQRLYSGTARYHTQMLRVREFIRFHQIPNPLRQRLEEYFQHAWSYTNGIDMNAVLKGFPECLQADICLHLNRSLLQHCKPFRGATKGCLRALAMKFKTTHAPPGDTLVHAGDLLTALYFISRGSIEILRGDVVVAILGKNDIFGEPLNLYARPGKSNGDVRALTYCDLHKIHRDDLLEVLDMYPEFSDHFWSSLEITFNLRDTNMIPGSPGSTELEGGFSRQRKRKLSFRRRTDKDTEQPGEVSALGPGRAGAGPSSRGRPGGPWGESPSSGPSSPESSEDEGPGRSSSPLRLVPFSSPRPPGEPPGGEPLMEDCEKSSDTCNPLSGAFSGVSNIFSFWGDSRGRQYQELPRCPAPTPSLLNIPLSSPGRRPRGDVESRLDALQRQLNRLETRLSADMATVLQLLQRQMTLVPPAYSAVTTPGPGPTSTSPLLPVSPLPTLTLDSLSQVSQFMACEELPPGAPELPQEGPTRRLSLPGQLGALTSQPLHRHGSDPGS
row,SMILES,"hERG current change (%, negative = inhibition) at 10uM [%]"
1,COc1cccc(CNC(=O)COC(=O)c2cc(Br)c(Br)s2)c1,14.8
2,CN(C)CCN(Cc1ccccc1)c1ccnc(N(C)C)c1C#N,-26.7
3,Cc1cc(C)c(C)c(OCC(O)CN2CCN(c3ccccn3)CC2)c1.Cl (stereo not drawn),-54.4
4,CN(C(=O)Cn1nnc(-c2ccc(F)cc2)n1)C1CCS(=O)(=O)C1 (stereo not drawn),-2.38
5,CCC[N+]1(CC#CC(O)(c2ccccc2)C2CCCCC2)CCCCC1.[Br-] (stereo not drawn),12.1
6,COc1ccc(C(=O)C2CCCN(Cc3cccn3-c3ccccn3)C2)c(C)c1 (stereo not drawn),-78.9
7,CC(=O)c1c(C)oc2c1cc(NS(=O)(=O)c1ccc(C(=O)O)cc1)c1ccccc12,14.3
8,CCN(CC)CCN(C(=O)c1cccc([N+](=O)[O-])c1)c1nc2ccc(OC)cc2s1.Cl,-39.1
9,O=C(Cn1nc(Cc2cccnc2)c2ccccc2c1=O)NCC1COc2ccccc2O1 (stereo not drawn),-57.4
10,O=C(CN1C2=NCCCN2c2ccccc21)c1cccs1,-18.4
11,Cc1ccc(Cn2nnc3c(=O)[nH]c(C4CCCN(C(=O)Nc5ccc(F)cc5)C4)nc32)cc1 (stereo not drawn),-5.1
12,CCC(=O)C(C#N)(c1ccc(OC)c(OC)c1)C(C)C (stereo not drawn),-7.65
13,COc1ccc(N(CC(=O)N/N=C/c2cccnc2)S(=O)(=O)c2ccc(C)cc2)cc1OC,-14.2
14,Br.CCn1c(=N)n(CC(=O)c2ccc(Cl)c(Cl)c2)c2ccccc21,-51.4
15,CC(=O)c1ccc(N/N=C2/CCCNC2=O)cc1,11.3
16,O=C(Nc1ccc(OCC(F)(F)C(F)F)c(C(F)(F)F)c1)c1ccccc1O,9.65
17,O=c1ccn(Cc2ccccc2Cl)cc1,8.8
18,CCOP(=O)(OCC)c1nc(-c2cccc3ccccc23)oc1NCc1ccccc1,10.2
19,O=C(Cc1cscn1)c1ccc(O)cc1O,-9.71
20,COc1ccc(S(=O)(=O)N2CCCN(CC(=O)Nc3ccc(NC(C)=O)cc3)CC2)cc1,2.8
21,Cc1ccccc1OCC(=O)O/N=C(\N)Cc1cccs1,5.34
22,CCOC(=O)N1CCN(c2ccc(C(=O)c3ccccc3)cc2F)CC1,-50.8

row,SMILES,"hERG current change (%, negative = inhibition) at 10uM [%]"
1,CCOC(=O)/C(C#N)=C/c1cccc([N+](=O)[O-])c1,25
2,COc1ccc2c(c1)OC(O)(C(F)(F)F)CC2=O (stereo not drawn),-5.68
3,COc1cc(Br)cc(/C=C/c2ccc3cccc(O)c3n2)c1OC,11.4
4,CCOC(=O)CNC(=O)CSc1nnc(-c2ccncc2)n1-c1ccc(Cl)cc1,-8.18
5,O=C(COC(=O)c1cnccn1)c1cccc([N+](=O)[O-])c1,14.4
6,CCC1CCCCN1CCNS(=O)(=O)c1ccc2c(c1)CCN2C(C)=O (stereo not drawn),-1.09
7,CC1=Nn2c(nnc2-c2n[nH]c3c2CCC3)SC1,8.18
8,Cc1cc(C)c(C)c(S(=O)(=O)NCc2ccc(C(=O)N3CCN(C)CC3)cc2)c1C,-4.7
9,COCCNC(=O)CSc1nc2nn(-c3ccccc3)c(=O)c-2c2n1CCCCC2,23.2
10,Cc1oc(-c2ccccc2Cl)nc1CS(=O)CC(=O)NC1CC1 (stereo not drawn),7.58
11,CCC(=O)c1ccc(N2CCN(C(=O)c3cc([N+](=O)[O-])ccc3N3CCN(C)CC3)CC2)c(F)c1,-46.4
12,Cc1cccc2nc(CSc3ccc(Cl)cc3)cn12,-74.3
13,O=C(NCCCN1CCCC1=O)c1ccc(Cl)c(S(=O)(=O)N2CCCCC2)c1,-24.1
14,CCc1ccccc1NC(=O)C1CCN(C(=O)c2cccs2)CC1,-24.3
15,CCCn1c(CN(C)Cc2ccccc2)nc2c1c(=O)n(C)c(=O)n2C,-23.4
16,COCCn1c(C)cc(C2=NNC(=Nc3ccc(Cl)cc3Cl)SC2)c1C,7.57
17,Cc1csc(SCC(=O)NC23CC4CC(CC(C4)C2)C3)n1,-20.5
18,CCc1ccc(N2CC(O)(c3cccs3)[N+]3=C2SCCC3)cc1.[Br-] (stereo not drawn),-70
19,Cc1ccccc1OCC(=O)N(Cc1nnc(-c2ccc(Cl)cc2)o1)C(C)C,-53.5
20,CCCn1ncc(CN2CCN(Cc3ccsc3)C(CCO)C2)c1C (stereo not drawn),-5.55
21,O=C(C1CC1)N1CCN(c2ccc(F)cc2)CC1,13
22,CCN(CC)C(=O)Cn1c(=O)n(CCC(=O)Nc2ccc(F)cc2)c(=O)c2sccc21,14.9

row,SMILES,"hERG current change (%, negative = inhibition) at 10uM [%]"
1,OCCNCCCCOc1ccc(F)cc1,4.18
2,Cc1cc(C)c(C(N)=O)c(Nc2ccc3c(c2)OCCO3)n1,0.162
3,CN(C)C(CNC(=O)c1ccc(Cl)c(S(=O)(=O)N2CCCCCC2)c1)c1ccccc1 (stereo not drawn),-67.5
4,COCCCNC(=O)Cn1cnc2sc(C)c(S(=O)(=O)N3CC(C)CC(C)C3)c2c1=O (stereo not drawn),-0.637
5,CCOc1ccc(C(=O)Nc2nnc(C)s2)cc1OCC,-4.04
6,Cc1oc(C2CC2)cc1C(=O)O,-9.52
7,Cc1cc(C)n(C(=O)C2CCCN2S(=O)(=O)c2ccc(Cl)cc2)n1 (stereo not drawn),-7.48
8,COc1ccc(C(=O)C2CCN(C(=O)Nc3ccc(C)cc3)CC2)cc1,-9.82
9,CCC(CO)NS(=O)(=O)c1cc(-c2nn(C)c(=O)c3ccccc23)ccc1C (stereo not drawn),-3.69
10,N#Cc1ccccc1NC(=O)CN1CCOCC1,13.4
11,CCOc1ccc(C(=O)Nn2cnnc2)cc1,2.29
12,O=C(O)C(=O)O.OCc1ccccc1OCCCN1CCC(Cc2ccccc2)CC1,-75
13,O=C(O)CC1S/C(=N\N=C/c2ccccc2)N(c2ccc(O)cc2)C1=O (stereo not drawn),13.4
14,CCOc1ccc(NC(=O)CN(C)C(=O)c2cc(S(=O)(=O)N(C)C)ccc2N2CCCC2)cc1OCC,6.11
15,Cc1cc(-c2ccccc2)cc(-c2ccccc2)[n+]1C.[Cl-],-13.6
16,Cc1cc(C)c(NC(=O)c2cccc3c2C(=O)N(C2CCCCC2)C3)c(C)c1,-11
17,O=C(Cc1ccc(S(=O)(=O)N2CCCC2)s1)N1CCN(c2ccccc2)CC1,-28.4
18,O=S(=O)(/C=C/c1ccccc1)N1CCN(c2nc(-c3cccnc3)nc3ccccc23)CC1,-23.6
19,Cn1c(O)c(N=NC(=O)CNC(=O)c2cccnc2)c2ccccc21,15.1
20,COc1ccc(NC(=O)CN(C)S(=O)(=O)c2ccc3c(c2)n(C)c(=O)c(=O)n3C)cc1,14
21,COc1ccccc1-c1nnc(SCC(=O)Nc2nc(-c3ccccc3)cs2)n1C,-71.8
22,O=C(CCCOc1ccc(Cl)cc1)Nc1cccc(C(=O)O)c1,13

row,SMILES,"hERG current change (%, negative = inhibition) at 10uM [%]"
1,Cc1nn(-c2ccccc2)nc1C(=O)Nc1ccc2[nH]ncc2c1,6.02
2,COc1ccc(C(c2nnnn2Cc2cccs2)N2CCN(c3ccccc3F)CC2)cc1OC.Cl (stereo not drawn),-39.6
3,CCN(CC)CCNC(=O)c1cc2cc3ccc(OC)cc3nc2o1,-18
4,O=C(c1cccnc1)N1N=C(c2cccs2)CC1c1ccc(F)cc1 (stereo not drawn),-34.7
5,Cc1ccsc1/C=C1\C(=O)NC(=S)N(C)C1=O,15.3
6,CC1CCCN(CCSc2ccc(Cl)cc2)C1.O=C(O)C(=O)O (stereo not drawn),-41.3
7,Br.CCCc1nnc2n1N=C(c1ccc([N+](=O)[O-])cc1)CS2,-38.6
8,O=C(COc1ccccc1)Nc1nnc(-c2ccccc2Cl)o1,8.56
9,CCn1c(SCC(=O)Nc2ccc(C(C)=O)cc2)nc2c([nH]c3ccccc32)c1=O,5.85
10,CCOC(=O)Cn1c(=N)n(CCOc2cccc(C)c2)c2ccccc21.Cl,-62.2
11,NC(=S)N/N=C1\CCOc2ccc(Cl)cc21,1.36
12,NS(=O)(=O)c1ccc(Oc2ccc(S(N)(=O)=O)cc2)cc1,0.75
13,Cc1cc2oc(=O)cc(CN3CCC(C)CC3)c2c(C)c1Cl,-2.84
14,CC(C)CN1C=C2C(=O)C(C)(OC(=O)CCc3ccccc3)C(=O)C=C2C=C1c1ccc(C#N)cc1 (stereo not drawn),-26.9
15,Cc1cc(C)cc(-n2ncc3c2CCCC3NC(=O)C2CCC2)c1 (stereo not drawn),-76
16,CN1C(=O)C(CC(=O)Nc2ccccc2F)N(NC(=O)c2ccc(Br)cc2)C1=S (stereo not drawn),6.5
17,Cl.NC(=O)c1ccc(OCCC(O)N2CC=C(c3ccc(F)cc3)CC2)cc1 (stereo not drawn),-71.2
18,CCN1C(=O)NC(=O)/C(=C\c2ccc(N3CCOCC3)cc2OC)C1=O,13.7
19,O=C(NC1CCN(Cc2ccccc2)CC1)C1CCN(c2nnc(-n3cccc3)s2)CC1,-59
20,O=C(Cc1ccc(Cl)cc1)NCCS(=O)(=O)N1CCN(c2ccccc2F)CC1,-10.6
21,Cc1cc(=O)n2c3ccccc3n(CC(O)CN3CCN(CCO)CC3)c2c1C#N (stereo not drawn),-16
